# High-throughput results from PubChem.
# IL1B secr inh – qHTS for Inhibitors of Inflammasome Signaling: IL-1-beta AlphaLISA Primary Screen; THP-1 LPS/ATP IL-1B secretion, AlphaLISA, 16 h; active compounds read low; AID 743279, 2014; activity change, % at 57.5 µM; 360,000 tested, 4.7% active; in the data active = activity change below about -50%; inconclusive = mostly about -30% to -49%
#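 THP-1 cells pretreated 1 hr with compounds (up to 57.5 uM final), then stimulated with LPS (250 ng/mL final) plus ATP (1.25 mM final); secreted IL-1B measured by AlphaLISA after 16 hr, decreased signal indicating inhibition.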
# HT1080 IDH1KD tx – qHTS for induction of synthetic lethality in tumor cells producing 2HG: qHTS for the HT-1080-IDH1KD cell line; HT-1080 IDH1 knockdown viability, ATP luminescence, 48 h; Potency, µM (doses to about 46.1 µM), inactives show at the highest dose activity, negative = toxicity, hits mostly cytotoxic; 360,000 tested, 2% active; AID 686971, 2013;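 note: potency is the fitted concentration of half-maximal effect; 0% = DMSO wells and -100% = cell-free medium wells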
#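 Viability of IDH1-knockdown HT-1080 fibrosarcoma cells was assessed by CellTiter-Glo after 48 h at 37 °C with titrated compound; concentration-effect curves were classified by fit quality and response size.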
# TDP1 cell noCPT – qHTS for Inhibitors of human tyrosyl-DNA phosphodiesterase 1 (TDP1): qHTS in cells in absence of CPT; DT40 Tdp1-/- hTDP1 cells, no CPT, ATP luminescence, 48 h; Potency, µM (top dose mostly 46.2 µM), for the others: at the highest dose activity change, negative = growth inhibition, actives largely listed as inhibitors; 420,000 tested, 15% active; note: potency is the fitted concentration of half-maximal effect; nearly all actives have a fitted effect of over 55% in size
#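 Stably hTDP1-transfected Tdp1-null chicken DT40 cells were treated with library compounds minus camptothecin and grown for at least 48 hr at 37 °C, after which cellular ATP was quantified by luminescence.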
# HT1080NT lethal – qHTS for induction of synthetic lethality in tumor cells producing 2HG: qHTS for the HT-1080-NT fibrosarcoma cell line; HT-1080-NT fibrosarcoma viability, CellTiter-Glo ATP luminescence, 48 h; Potency, µM (doses to about 46.1 µM), without a hit: top-dose activity, negative = less viability, most hits filed as cytotoxic; 360,000 tested, 1.6% active;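 note: NT is the 2HG producing partner of a matched IDH1 knockdown line; potency is the fitted concentration of half-maximal effect; 0% = DMSO-treated cells and -100% = media-only wells without cells; nearly all actives have a fitted effect of over 55% in size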
#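 Viability by CellTiter-Glo luminescence after 48 h compound exposure at 37C of HT-1080-NT cells (750/well, RPMI, 5% FBS). % activity scaled between DMSO wells and medium-only wells, then curve-fitted and categorized by curve class.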
# uPA surface inh – qHTS for Inhibitors of Cell Surface uPA Generation | cell surface uPA generation assay, qHTS | Potency, µM (series often up to 38.3 µM), without a hit: at the top dose activity change, negative = inhibition, usual class: inhibitors | AID 540303, 2011 | 330,000 tested, 0.31% active; active = well fitted inhibition curve with a large enough effect; inconclusive = small, poorly fitted or top-dose-only effect; inactive = no such curve, though single readings can be large or run the other way; tested in mouse RAW 264.7 cells; note: potency is the fitted concentration of half-maximal effect; nearly all actives have a fitted effect of over 55% in size
# DT40 TDP1 CPT – qHTS for Inhibitors of human tyrosyl-DNA phosphodiesterase 1 (TDP1): qHTS in cells in presence of CPT. Potency, µM (doses to about 46.2 µM), for inactives: top-dose activity change, negative = growth inhibition, actives largely listed as inhibitors. chicken DT40 Tdp1-/-;hTDP1 cells + 20 nM CPT, ATP luminescence, 48 h. AID 686979, 2013. 420,000 tested, 12% active; note: potency is the fitted concentration of half-maximal effect; nearly all actives have a fitted effect of over 55% in size
#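 Chicken DT40 Tdp1-/- cells complemented with human TDP1, 400 cells/well, exposed to compounds plus 20 nM camptothecin for at least 48 h at 37 C; viability read as ATP content by CellTiter-Glo luminescence.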
# * marks the source's active call; other numbers are inactive results; u = inconclusive; x = no result given; [ ] = remark or other dose. Rows were chosen to be rich in hits. Some 19% of all compounds tested hit in one or more screens of this group. Unless noted, calls come from the whole dose curve; as a rule, active = well fitted curve in the direction sought with a large enough effect; inconclusive = small, poorly fitted or top-dose-only effect, or another doubt; inactive = no such curve, though single readings can be large; an effect the other way counts as inactive or inconclusive. Unless noted, % is set by controls: 0 for no effect and ±100 for the full control effect.
SMILES,IL1B secr inh,HT1080 IDH1KD tx,TDP1 cell noCPT,HT1080NT lethal,uPA surface inh,DT40 TDP1 CPT
N#Cc1c(NC(=O)c2ccc([N+](=O)[O-])o2)sc2c1CCC2,-94*,u,10µM*,u,u,18µM*
Cc1cc(OCC(=O)OCC(=O)NCc2ccco2)ccc1Cl,9,8%,-19%,2%,4%,-4%
CCOC(=O)C1CCN(c2nc3c(S(=O)(=O)c4ccccc4)nnn3c3ccsc23)CC1,x,x,21µM*,x,x,15µM*
Cc1ccc(-c2cc3nccc(-c4cc([N+](=O)[O-])ccc4O)n3n2)cc1,x,x,23µM*,x,x,23µM*
COc1cccc(NC(=O)Cn2cnc3c(nc4n3CCCCC4)c2=O)c1,x,x,-6%,x,x,-18%
Cc1ccc(C(=O)CSc2nsc(C)c2C#N)cc1,-14,12%,-29%,1%,-2%,u
COC(=O)CC1Oc2ccccc2-n2cc(-c3ccc(C)cc3)nc21 (configuration not stated),x,x,3.3µM*,x,x,5.8µM*
CN(C)C(=O)NC(NC(=S)Nc1ccccc1)C(Cl)(Cl)Cl (configuration not stated),-12,6%,-29%,11%,1%,u
CN(c1ccc(Cl)cc1)S(=O)(=O)c1nnc(NC(=O)C(C)(C)C)s1,-5,10%,2%,2%,-14%,-18%
CCCN1CCN(C(=O)c2ccc(S(=O)(=O)N(C)c3ccccc3OC)cc2)CC1,-7,0%,-4%,-3%,x,u
Cc1cc(C(=O)CN2CCC(C)CC2)c(C)n1-c1ccccc1F,-13,-8%,16µM*,-2%,0%,u
CCN(CC(=O)NCc1cccs1)CC(=O)Nc1ccccc1C,-7,6%,-24%,-1%,18%,-5%
CCCCC(=O)N(C)c1c(C)nc2ccc(C(=O)NCCN(C)C)cn12,-20,19%,-7%,-4%,x,-1%
Cc1nc(SCC(=O)c2cc3ccccc3oc2=O)c(C#N)c(-c2ccccc2)c1C(=O)Nc1ccccc1,0,16%,18µM*,5%,3%,u
COc1ccc(S(=O)(=O)Nc2ncccn2)cc1,-7,14%,-11%,11%,-1%,-3%
COc1cccc(NC(=O)c2cc(-c3ccc(C)o3)nc3ccccc23)c1,-17,-29%,u,-7%,0%,u
CN(Cc1cccc2cnccc12)C(=O)c1cc(COc2ccc(F)cc2F)on1,u,-13%,u,4%,-13%,u
Cc1cccnc1C(NC(=O)C1CCN(Cc2ccc3ccccc3n2)CC1)c1ccc(Cl)cc1 (configuration not stated),u,u,16µM*,u,x,u
COC(=O)N1c2ccccc2C=Cc2ccccc21,10,u,21µM*,u,-3%,u
N#CCCn1c(SCC(=O)c2c[nH]c3ccccc23)nc2ccccc21,-13,-9%[9.24 µM],18µM*,-14%,2%,23µM*
O=C(CNC(=O)C12CC3CC(CC(C3)C1)C2)Nc1ncccc1O,26,6%,21%,-1%,-1%,-23%
Cc1c(C(=O)NN2CCCCC2)nn(-c2ccc(Cl)cc2Cl)c1-c1ccc(Cl)cc1,x,x,19µM*,x,x,u
COc1ccc(CCN2C(=O)CSC2c2ccc(F)cc2)cc1 (configuration not stated),11,1%,-21%,-4%,-10%,u
OCCNCc1cc(Br)ccc1OCc1ccccc1Cl,-59*,u,21µM*,u,-4%,21µM*
COC(=O)CCCCCN1C(=O)NC(C2CC2)C(C(=O)OCc2ccccc2)=C1C (configuration not stated),19,-3%,13µM*,0%,-10%,16µM*
SMILES,IL1B secr inh,HT1080 IDH1KD tx,TDP1 cell noCPT,HT1080NT lethal,uPA surface inh,DT40 TDP1 CPT
CC(=O)CC(=O)NC(=NC1CCCCC1)Nc1nc(C)cc(C)n1,-7,-12%,u,-3%,-2%,u
Cc1cc(NC(=O)CSc2nc3ccccc3n2CCC#N)no1,-56*,6%,0%,-2%,3%,7%
O=C(N/N=C\c1cccs1)c1ccccc1-n1cccc1,30,0%,-17%,-2%,1%,3%
O=C(NCc1cccc(Cl)c1)c1c2c(nc3ccccc13)C(=O)N(C1CCCCC1)C2,x,x,10µM*,x,x,15µM*
CC(C)CC1C(=O)N(Cc2cn(Cc3ccco3)nn2)CCS(=O)(=O)N1Cc1ccc(-c2ccccc2)cc1 (configuration not stated),u,u,u,-16%,x,15µM*
CCC(C(=O)NCc1ccccc1)n1c(-c2ccc3c(c2)CCO3)nc2ccccc21 (configuration not stated),-10,-2%,u,-5%,x,15µM*
COc1ccc(-n2nnnc2/C=C\Nc2ccccc2C(=O)c2ccccc2)cc1,47,5.2µM*,5.8µM*,5.8µM*,-12%,7.3µM*
CCc1cccc(C)c1NC(=O)C1CCN(S(=O)(=O)c2c(C)noc2/C=C/c2c(C)cc(C)cc2C)CC1,x,x,10µM*,x,x,u
CCN(CC(=O)N1CCOCC1)S(=O)(=O)c1ccc2ccccc2c1,6,3%,16%,2%,14%,-1%
c1ccc(CN(Cc2ccccc2)C(c2ccnc3ccccc23)c2nnnn2-c2ccc3c(c2)OCCO3)cc1 (configuration not stated),21,-21%,23µM*,-14%,x,u
Cc1cc(-c2nnc(CCC(=O)NCc3ccc(OC(F)(F)F)cc3)o2)no1,33,-14%,29%,-17%,-1%,0%
CN(C)c1ccc(C2CC(c3c(O)n(C4CCCCC4)c(=O)[nH]c3=O)=Nc3ccccc3S2)cc1 (configuration not stated),x,x,-18%,x,x,-10%
O=C(CN1C(=O)NC2(CCCCCC2)C1=O)NCCc1ccc(F)cc1,15,11%,12%,5%,2%,5%
Cc1ccc(SCc2cc(=O)[nH]c(/N=C(\N)Nc3ccccc3Sc3ccccc3)n2)cc1,25,-7%,29µM*,-2%,2%,u
CCOC(=O)CSc1nc2nc(Cl)c(Cl)nc2[nH]1,3,0%,u,0%,x,u
COc1ccccc1N1CCN(C(=O)c2coc(=O)c(Br)c2)CC1,14,3%,7.3µM*,-13%,-1%,3.3µM*
CC(=O)Nc1cccc(-c2cc(NC(C)=O)c3ncc(-c4cccc(C(C)=O)c4)n3c2)c1,22,u,10µM*,-1%,x,23µM*
Cc1ccc2[nH]c(=O)c(CN(CC3CCCO3)C(=O)c3ccncc3)cc2c1 (configuration not stated),18,1%,-15%,-1%,1%,1%
